Screens as filed in PubChem.
KB-3-1 cytotox: kills parental KB-3-1 adenocarcinoma cells; KB-3-1 viability, CellTiter-Glo ATP luminescence, 72 h; Potency, µM (top dose mostly 46.1 µM), actives largely listed as cytotoxic; hit rate 1.4% among 400,000; AID 1347075; further: potency means the concentration at half of the fitted maximal effect; on the % scale 0 is the no-effect control and ±100 the full control effect; nearly all actives have a fitted effect of over 60% in size
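KB-3-1 parental drug-naive adenocarcinoma cells in DMEM/10% FBS, incubated 72 h at 37 C with pin-transferred compounds across a concentration series. Viability by CellTiter-Glo luminescence; concentration-response curves fitted after normalization.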
SW480 rerep: DNA re-replication induction in SW480 cells. SW480 DNA re-replication, Hoechst DNA content imaging, 48 h. Potency, µM (top dose mostly 46.1 µM), for the others: top-dose re-replication activation, hits mostly activators. hit rate 1.8% among 340,000; further: potency means the concentration at half of the fitted maximal effect; % of control where 0% means no effect; nearly all actives have a fitted effect of over 55% in size
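Hoechst fluorescence of nuclei (405 nm excitation, 500-530 nm emission) measured by plate-scanning imager after 48 hr compound exposure at 37 C; re-replication scored as increased number of nuclei with elevated intensity.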
KCNH2 WT inh: inhibitors of human wildtype KCNH2 potassium channel. U2OS, BacMam KCNH2, thallium flux FluxOr; active compounds read low. activity change, % at 1.84 µM. hit rate 0.37% among 340,000. AID 720551;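 active means maximum activity change below -70%; inconclusive means maximum activity change between -70% and -50%; inactive means maximum activity change above -50%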; further: on the % scale 0 is the no-effect control and ±100 the full control effect
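U2OS cells transduced with wild-type KCNH2 virus are loaded with FluxOr dye for 45 min, and thallium flux is measured in kinetic reads before and after stimulation buffer. Rate constants are normalized to DMSO controls.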
KCNH2 3.1 block: inhibitors of human KCNH2 3.1 potassium channel isoform; U2OS KCNH2 3.1, thallium flux FluxOr; active compounds read low; activity change, % (tested at about 1.8 µM); hit rate 0.95% among 340,000; AID 720553;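 active means maximum activity change below -70%; inconclusive means maximum activity change from -70% to -50%; inactive means maximum activity change above -50%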;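 further: thallium influx rate constant from kinetic fluorescence after stimulation buffer; on the % scale 0 is the no-effect control and ±100 the full control effect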
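Channel expression came from 3.1 mutant virus (1.77 x 10^8 /mL) applied to suspended U2OS cells for 4 h. Flux was tracked with FluxOr dye plus Red40 quencher, and kinetic rate constants normalized to controls.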
KB-V1 cytotox: kills drug-selected multidrug resistant KB-V1 cells; KB-V1 MDR cells viability, CellTiter-Glo, 72 h; Potency, µM (doses to about 46.1 µM), actives largely listed as cytotoxic; hit rate 3.4% among 400,000; further: potency means the concentration at half of the fitted maximal effect; on the % scale 0 is the no-effect control and ±100 the full control effect; nearly all actives have a fitted effect of over 60% in size
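KB-V1 cells (P-gp-expressing MDR subline of KB-3-1) in phenol-red-free DMEM with 10% FBS were exposed to library compounds over a concentration series for 72 h at 37 degrees C. Viability read by CellTiter-Glo luminescence; concentration-effect curves fitted after normalization.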
MCF10A rereplic: inducers of DNA re-replication in MCF 10A breast cells; hit rate 2.9% among 350,000; MCF 10A DNA re-replication, Hoechst nuclear intensity, 48 h; Potency, µM (titrated, usually from 46.1 µM), for the others: at the top dose activity, positive = re-replication, usual class: activators; further: potency means the concentration at half of the fitted maximal effect; % of control where 0% means no effect; nearly all actives have a fitted effect of over 50% in size
Active calls of the source: *; i = inactive; ? = inconclusive; . = no result shown; [ ] = remark or other dose. This is a sample that favours compounds with a hit; in the whole collection about 7.6% have one here. Unless noted, the call rests on the fitted dose curve; in most records, active means well fitted curve in the direction sought with a large enough effect; inconclusive means small, poorly fitted or top-dose-only effect, or another doubt; inactive means no such curve, though single readings can be large; an effect the other way counts as inactive or inconclusive.

SMILES	KB-3-1 cytotox	SW480 rerep	KCNH2 WT inh	KCNH2 3.1 block	KB-V1 cytotox	MCF10A rereplic
Cc1nn(CC(=O)N2c3ccccc3NC(=O)C2(C)C)c(C)c1[N+](=O)[O-]	i	21.7%	5.9	20.0	i	?
COCCNCc1ccc(C(C)C)cc1	i	-0.7%	0.4	-10.9	i	1.1%
CCn1c2ccccc2c2nc3cc(OC)c(OC)cc3nc21	?	18.4µM*	-3.3	12.2	2.06µM*	2.91µM*
CCN(CC)c1ccc(/C=N/NC(=O)c2ccoc2C)c(O)c1	11.6µM*	13µM*	9.7	2.2	?	?
Cc1ccc(N(Cc2cc3cccc(C)c3[nH]c2=O)S(=O)(=O)c2ccccc2)c(C)c1	i	-0.9%	-10.6	3.0	i	1.5%
COc1ccc(-c2cc(C(F)(F)F)nc(NCCc3ccccc3)n2)cc1	i	.	.	.	i	.
CCCOC(=O)c1cccc(Nc2nc(CCC)cc(=O)[nH]2)c1	?	.	.	.	i	.
COc1ccc(N2C(=NC(=O)CCC3CCCC3)SC3CS(=O)(=O)CC32)cc1 (centres undefined)	i	-11.0%	11.4	56.0	i	-1.9%
COc1ccc2cc(C(=O)NCc3ccco3)c(=O)oc2c1	i	-4.6%	-25.3	-2.4	i	10.6%
Cc1cccc(Cl)c1OCCCCn1ccnc1	i	4.6%	24.7	-3.6	20.6µM*	9.7%
COc1ccc(-c2cc3ccc(O)cc3oc2=O)cc1OC	i	10.3µM*	0.8	-10.5	i	?
CC(=O)c1sc(NC(=O)CCc2ccccc2)nc1C	i	.	-5.2	1.0	?	.
COc1ccc(OC)c(CN2CCC(Cc3ccccc3)CC2)c1	i	4.8%	37.8	-10.9	i	22.3%
CCCCCOC(=O)CSc1nnc(-c2ccccc2)c(=O)[nH]1	i	-5.0%	-6.0	19.0	i	-3.8%
COc1cccc(OCCCn2cc(/C=C3/C(=N)N4C=C(C)SC4=NC3=O)c3ccccc32)c1	i	6.7%	-5.2	-2.5	i	8.2µM*
CCOC(=O)Nc1ccc2nc(Sc3ccc(Cl)cc3)sc2c1	i	16.4µM*	-3.7	-5.6	i	?
CC1(C)Cc2c(C#N)c(N3CCN(C(=O)c4ccccc4)CC3)nc(-c3ccco3)c2CS1	?	1.9%	4.8	13.9	?	13µM*
Oc1cccc(C(Nc2nccs2)c2ccc3cccnc3c2O)c1 (centres undefined)	3.26µM*	?	-4.3	0.1	?	11.6µM*
Cc1oc(-c2cccc(Cl)c2)nc1CN1CCC(C(=O)NC2CC2)CC1	i	3.5%	8.9	-5.3	i	0.8%
O=CCCCC=O	.	-0.4%	.	.	.	22.9%
Nn1c(SCc2c(F)cccc2F)nnc1-c1ccccn1	i	7.31µM*	9.3	0.1	i	2.4%
O=C(Cn1ncc2c([nH]c3ccccc32)c1=O)NCC1CCN(Cc2ccc(F)cc2)CC1	i	0.6%	-22.3	-97.6*	i	-0.8%
COc1ccccc1-c1cnc(C(O)c2ccc(Cl)c(Cl)c2)[nH]1 (centres undefined)	?	.	.	.	23.1µM*	.
CCN(CC)c1ccc(/C=N/NC(=O)OC)c(O)c1	i	8.2%	-2.3	11.0	?	-1.1%
Cc1ccc(NC(=O)C2CCN(c3ncnc4sc(C)c(C)c34)CC2)cc1S(=O)(=O)N(C)C	?	-477.1%	1.1	-15.8	?	?
COc1cccc(C2C(C(=O)Nc3ccccc3OC)=C(C)Nc3nc4ccccc4n32)c1 (centres undefined)	i	.	.	.	?	.
CCOc1ccc(CNCc2c(C(=O)O)n(Cc3ccccc3F)c3cc(OC)ccc23)cc1	i	.	.	.	i	.
Cc1c(CC(=O)NCc2ccccc2)c(=O)oc2c(C)c(O)ccc12	13µM*	.	.	.	?	.
